# Records with an inconclusive call do not appear. Active and inactive are the calls of the source.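 Rule for the calls: active = fewer circulating green fluorescent tagged thrombocytes in treated fish, with no visible harm to the embryos; inconclusive = compound visibly harmful to the embryos; inactive = no drop in circulating tagged thrombocytes.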
# Assay: qHTS Assay for Compounds Blocking the Interaction Between CBF-beta and RUNX1 for the Treatment of Acute Myeloid Leukemia: Zebrafish assay for Hematopoiesis, SAR for Probe
# Settings: GFP-cd41 zebrafish embryos, microscopy, 5 days, stronger effect = lower value
# Description: NIH Chemical Genomics Center [NCGC] NIH Molecular Libraries Probe Production centers Network [MLPCN] MLPCN Grant: X01MH083259-01 Assay Submitter (PI): Paul Liu NCGC Assay Overview: Core Binding Factor (CBF) abnormalities are associated with 20-25% of all acute myeloid leukemias (AML), of which 5-10% are further sub classified as acute myelomonocytic leukemia with eosinophilia, also known as M4Eo in the FAB classification scheme. This subtype of leukemia is usually associated with chromosome 16 inversion (p13:q22). Chromosome 16 inversion results in formation of the fusion oncogene CBFB-MYH11, which encodes the fusion protein CBF-beta-SMMHC. […] It has been hypothesized that the interference of CBF-beta and RUNX1 binding could have therapeutic implications for patients with CBF mediated leukemias. We developed a CBF-beta and RUNX1 binding assay in AlphaScreenTM format and optimized it for high throughput screening to search for inhibitors. The goal of this project is to screen MLPCN's compound collection (MLSMR) for identifying the inhibitors of the interaction between CBF-beta and RUNX1 proteins as research probes. If these probes work well in the animal models, the ultimate goal of this project is to development a new drug treatment for this disease. […] These fish contain a genomic modulation where GFP has been fused to cd41, a marker for thrombocytes, and thus circulating thrombocytes can be easily imaged in anesthetized fish.
# Assay protocol: GFP-cd41 zebrafish were kindly provided by the Liu lab. Zebrafish embryos were incubated with compound (<0.1% DMSO final) at 48 hours post fertilization, for 5 days. Embryos were manually scored under a microscope with GFP illumination for circulating GFP-tagged thrombocytes. Keywords: MLSMR, MLPCN, NIH Roadmap, qHTS, NCGC, Core binding factor, CBF, CBF-beta, Acute myeloid leukemia
Structure (SMILES),fish with circulating GFP thrombocytes (at 25 µM),fish with circulating GFP thrombocytes (at 50 uM) [%]
CCN(CC)CCN1C(=O)CN=C(c2ccc[nH]2)c2cc(Cl)ccc21,45.8% (active),70.8
CN1C(=O)CN=C(c2ccc[nH]2)c2cc(Cl)ccc21 (tested in a mixture with another compound),29.2% (active),0
CCN(CC)CCN1C(=O)CN=C(c2ccccn2)c2cc(Cl)ccc21,66.7% (active),66.7

# — PubChem BioAssay AID504373 (National Center for Advancing Translational Sciences (NCATS), 2011)
